From PubChem BioAssay
KKLEB tox: cytotoxicity in KKLEB CF airway cells, primary screen, cytotoxicity control for CF NF-kB inhibitor project, cell-based, uHTS, fluorescence assay plates; KKLEB CF airway cells viability, ATPlite luminescence, overnight; stronger effect = lower value; cells stimulated with P. aeruginosa culture filtrate; activity change (cytotoxicity), % at 5 µM; 360,000 tested, 0.36% active; AID 602141, 2011;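 active = corrected activity change at or below -50% at 5 µM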
TROY NFkB inh: inhibitors of TROY-driven NF-kB signaling, primary screen, Q293 LMP1-TROYcd cells, NF-kB luciferase, uHTS. Q293 LMP1-TROYcd NF-kB luciferase reporter, 4 h. inhibition, % at 10 µM. 360,000 tested, 0.98% active;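 active = compounds whose plate-normalised and pattern-corrected inhibition of the luciferase reporter signal at the single screening dose is 50% or more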
TWEAK Fn14 block: inhibitors of TWEAK-Fn14 signaling, primary screen, luciferase reporter cells, uHTS; TWEAK-stimulated Fn14 reporter cells, luciferase luminescence, 8 h; inhibition, % at 10 µM; 360,000 tested, 2% active; in the data active = inhibition above about 50%
CF NFkB inh: inhibitors of PAF-induced NF-kB signaling, primary screen, cell-based, GFP fluorescence, uHTS; 360,000 tested, 0.86% active; KKLEB NF-kB-GFP reporter, GFP fluorescence overnight; AID 588850, 2011; inhibition, % at 5 µM;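 active = at least 50% inhibition at 5 µM, scaled per plate between neutral and stimulator controls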;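 note: PAF is a Pseudomonas aeruginosa culture filtrate used as stimulus; plate controls were PAF-stimulated DMSO wells for no effect and unstimulated DMSO wells for full effect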
HIF-2a block: HIF-2a reporter inhibitors, primary screen, luminescence, 786-0 RCC cells. 786-0 RCC cells HIF-2a reporter, luciferase luminescence, overnight. 360,000 tested, 0.72% active. inhibition, % at 18.8 µM;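 active = inhibition of the luminescence signal of 40% or more relative to plate controls, in a single-dose primary screen at 18.75 µM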
Peg3 prom inh: Peg3 promoter-driven luciferase inhibitors, primary screen, cell-based, HeLa, luciferase luminescence | AID 588405, 2011 | inhibition, % at 20 µM | 360,000 tested, 1.7% active | HeLa PEG-Prom luciferase reporter, overnight;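 active = inhibition of at least 50% at 20 µM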
* marks the source's active call; other numbers are inactive results. Shown are actives, neighbours in structure and some others; about 4% of the full set was active somewhere.

`CCCCCCCSc1cc(OC)c(CCN(C)C)cc1OC` gave KKLEB tox -5.1, TROY NFkB inh -4.4, TWEAK Fn14 block -35.4, CF NFkB inh 4.8, HIF-2a block 5.6 and Peg3 prom inh 103.5*.
`Cc1cccc(N2C(=O)NC(=O)/C(=C\C=C\c3ccco3)C2=O)c1` gave KKLEB tox -9.1, TROY NFkB inh 4.3, TWEAK Fn14 block -12.6, CF NFkB inh 87.5*, HIF-2a block 39.0 and Peg3 prom inh 44.8.
Screening N#CC(C#N)=NNc1ccc(-n2ccc(C(F)(F)F)n2)cc1 returned KKLEB tox -45.9, TROY NFkB inh 67.5*, TWEAK Fn14 block 91.4*, CF NFkB inh 79.2*, HIF-2a block -21.4 and Peg3 prom inh 21.1.
Screening COc1cc(OC)c(OC)cc1/C=C1/C(=O)NC(=O)N(Cc2ccccc2)C1=O returned KKLEB tox 8.6, TROY NFkB inh -10.6, TWEAK Fn14 block 11.7, CF NFkB inh -10.2, HIF-2a block 21.9 and Peg3 prom inh 13.9.
CC(=O)C1CCC2(O)C3CCC4=CC(=O)CCC4(C)C3CCC12C (stereo not given) was read as KKLEB tox 3.9, TROY NFkB inh -5.7, TWEAK Fn14 block -5.1, CF NFkB inh 12.9, HIF-2a block 3.6 and Peg3 prom inh -4.6.
Screening COC(=O)C1=C(c2ccc(OCc3ccccc3)cc2)C[C@@H]2CC[C@H]1N2C(=O)NC1CCN(Cc2ccccc2)CC1 returned KKLEB tox -17.5, TROY NFkB inh 15.5, TWEAK Fn14 block 7.8, CF NFkB inh 23.7, HIF-2a block -7.6 and Peg3 prom inh 86.5*.
Screening Cc1nc(CCl)cc(=O)[nH]1 returned KKLEB tox 4.4, TROY NFkB inh 13.9, TWEAK Fn14 block 10.4, CF NFkB inh -4.1, HIF-2a block 19.0 and Peg3 prom inh 3.3.
For CC1CN=C(NC(C)c2ccccc2)S1 (stereo not given) the results were KKLEB tox 12.0, TROY NFkB inh -1.8, TWEAK Fn14 block 3.1, CF NFkB inh -2.5, HIF-2a block 0.0 and Peg3 prom inh -7.6.
`COc1ccc(CCNCc2sccc2C)cc1OC` gave KKLEB tox 6.9, TROY NFkB inh 11.3, TWEAK Fn14 block 76.7*, CF NFkB inh -11.6, HIF-2a block 11.0 and Peg3 prom inh 4.3.
COc1ccc(CCNCc2cccn2C)cc1OC was read as KKLEB tox 7.2, TROY NFkB inh 11.4, TWEAK Fn14 block 3.9, CF NFkB inh -10.4, HIF-2a block 9.6 and Peg3 prom inh 2.5.
For COc1cccc(C(=O)N2CCC3(CC2)OCCO3)c1 the results were KKLEB tox -6.2, TROY NFkB inh 1.7, TWEAK Fn14 block 17.5, CF NFkB inh -8.9, HIF-2a block 7.8 and Peg3 prom inh 10.4.
`NC(Cc1ccc(Cl)cc1)c1csc(Nc2ccccn2)n1` (stereo not given) gave KKLEB tox -14.8, TROY NFkB inh -32.4, TWEAK Fn14 block -29.6, CF NFkB inh 24.0, HIF-2a block -27.1 and Peg3 prom inh 72.9*.
For Cc1nc2cc(OC(=O)N(C)Cc3cccc(-c4ccncc4)c3)ccc2s1 the results were TROY NFkB inh 66.1*, TWEAK Fn14 block 92.9* and HIF-2a block -26.0.
CC(=O)Nc1cc(C(=O)N2CCC3(CC2)OCCO3)ccc1Sc1ccc(F)cc1 was read as KKLEB tox 0.0, TROY NFkB inh 14.9, TWEAK Fn14 block 6.3, CF NFkB inh 15.0, HIF-2a block 15.9 and Peg3 prom inh 4.7.
`O=c1[nH]c(Cl)ccc1CN1CCOCC1` gave KKLEB tox 1.0, TROY NFkB inh 2.8, TWEAK Fn14 block 8.9, CF NFkB inh 21.3, HIF-2a block 1.0 and Peg3 prom inh 4.7.
`COC(=O)c1ccc(NC(=O)CSc2nc3ccc(N4C(=O)C5C6C=CC(C6)C5C4=O)cc3s2)cc1` (stereo not given) gave KKLEB tox -0.7, TROY NFkB inh 57.5*, TWEAK Fn14 block 91.4*, CF NFkB inh -6.7, HIF-2a block -92.7 and Peg3 prom inh 104.9*.
Screening CC(C)CNC(=O)c1c(N)n(Cc2ccc3c(c2)OCO3)c2nc3ccccc3nc12 returned KKLEB tox -18.5, TROY NFkB inh 63.2*, TWEAK Fn14 block 27.1, CF NFkB inh 17.1, HIF-2a block 7.4 and Peg3 prom inh 32.1.
`O=C1C=C(N2CC2)c2ccccc2C1=O` gave KKLEB tox 0.6, TROY NFkB inh 11.6, TWEAK Fn14 block -38.1, CF NFkB inh 60.2*, HIF-2a block 17.8 and Peg3 prom inh 16.6.
Screening O=C1NC(=O)N(Cc2ccccc2Cl)C(=O)/C1=C/c1cccs1 returned KKLEB tox -10.6, TROY NFkB inh 36.1, TWEAK Fn14 block 23.6, CF NFkB inh 43.0, HIF-2a block 49.6* and Peg3 prom inh 60.0*.
O=c1cc(C(F)(F)F)c2cc3c4c(c2o1)CCCN4CCC3 was read as KKLEB tox -11.0, TROY NFkB inh -5.0, TWEAK Fn14 block 12.3, CF NFkB inh -25.7, HIF-2a block 19.1 and Peg3 prom inh -6.1.
`O=C1NC(=O)N(c2ccccc2)C(=O)/C1=C/C=C/c1ccco1` gave KKLEB tox 4.8, TROY NFkB inh 12.9, TWEAK Fn14 block 14.4, CF NFkB inh -2.3, HIF-2a block 30.3 and Peg3 prom inh 35.6.
Screening Cc1ccc(OC(F)F)c(N2C(=O)C3C4CCC(O4)C3C2=O)c1 (stereo not given) returned KKLEB tox 4.4, TROY NFkB inh -10.0, TWEAK Fn14 block 9.9, CF NFkB inh -8.4, HIF-2a block 16.5 and Peg3 prom inh 8.6.
Screening O=[N+]([O-])c1ccc(NC2CCCC2)c2ccncc12 returned KKLEB tox -7.2, TROY NFkB inh -1.7, TWEAK Fn14 block 25.8, CF NFkB inh 28.3, HIF-2a block 21.2 and Peg3 prom inh 25.7.
Cc1cc(C)n(-c2ccc(NN=C(C#N)C#N)cc2)n1 was read as KKLEB tox -1.6, TROY NFkB inh 65.3*, TWEAK Fn14 block 84.1*, CF NFkB inh 76.3*, HIF-2a block 2.7 and Peg3 prom inh -2.3.
